About 83,000 compounds went through this panel and 20% of them were active in at least one assay; those are over-represented in the sample as a whole.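 Negative percent growth values reflect cell death: -40 means 40% of the cells present at the start died, and -100 means all died.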 A number with no mark means an inactive call. The source made the active and inactive calls. How the source made its calls: active means growth percent below 10; inactive means the rest.
Experiments:
Test in all cases: NCI-60 one-dose screen, 48 h (100 = growth as untreated, 0 = no growth, -100 = all killed)
NCI-H226 lung = conditions: 10 µM
NCI-H322M lung = conditions: 10 µM
HOP-62 NSCLC = conditions: 10 µM
NCI-H460 lung = conditions: 10 µM
NCI-H522 lung = conditions: 10 µM
A549/ATCC NSCLC = conditions: 10 µM
COLO 205 colon = conditions: 10 µM
DU-145 prostate = conditions: 10 µM
SF-268 CNS = conditions: 10 µM
SF-295 CNS = conditions: 10 µM
SF-539 CNS = conditions: 10 µM
UACC-257 melanoma = conditions: 10 µM
HT29 colon = conditions: 10 µM
SNB-75 CNS = conditions: 10 µM
U251 CNS = conditions: 10 µM
PC-3 prostate = conditions: 10 µM
SK-MEL-5 melanoma = conditions: 10 µM
UACC-62 melanoma = conditions: 10 µM
SK-MEL-2 melanoma = conditions: 10 µM
HL-60(TB) leukemia = conditions: 10 µM unless noted

| SMILES | growth (NCI-H226 lung) | growth (NCI-H322M lung) | growth (HOP-62 NSCLC) | growth (NCI-H460 lung) | growth (NCI-H522 lung) | growth (A549/ATCC NSCLC) | growth (COLO 205 colon) | growth (DU-145 prostate) | growth (SF-268 CNS) | growth (SF-295 CNS) | growth (SF-539 CNS) | growth (UACC-257 melanoma) | growth (HT29 colon) | growth (SNB-75 CNS) | growth (U251 CNS) | growth (PC-3 prostate) | growth (SK-MEL-5 melanoma) | growth (UACC-62 melanoma) | growth (SK-MEL-2 melanoma) | growth (HL-60(TB) leukemia) |
| --- | --- | --- | --- | --- | --- | --- | --- | --- | --- | --- | --- | --- | --- | --- | --- | --- | --- | --- | --- | --- |
| CCC[Se]C(=O)c1ccc(C(=O)[Se]CCC)s1 | -50.9% (active) | -33.4% (active) | -77.7% (active) | -11.9% (active) | 17.9% | -46.2% (active) | -85.7% (active) | 9.92% (active) | 3.6% (active) | -85.7% (active) | -84.7% (active) | -53.7% (active) | -58.5% (active) | -31.2% (active) | -60.4% (active) | 4.67% (active) | -76.3% (active) | -64.9% (active) | -24.1% (active) | -26.7% (active) |
| CN(C)CCc1cn(C2CCC2)c2cccc(O)c12 | 69.6% | 91.2% | 82.1% | 70.7% | 83.6% | 71.8% | 81.1% | 91.3% | 81.6% | 76.4% | 61.9% | 41.8% | 34.9% | 58.3% | 65.7% | 59.9% | 46.6% | 48.9% | 99.4% | 12.5% |
| O=C(/C=C/c1ccc(F)cc1)c1nc2ccccc2n1Cc1ccc(F)cc1 | -35.7% (active) | 40.5% | -1.76% (active) | 6.65% (active) | 44.1% | 27.2% | -32% (active) | 18.4% | 16.2% | -10.9% (active) | -63.5% (active) | 25.6% | -30.5% (active) | 20.6% | -56.3% (active) | 8.29% (active) | 21.1% | -41.7% (active) | 21.3% | 6.99% (active) |
| CC(C)N=C([Se])NC(=O)c1cccs1 | 64.6% | -2.73% (active) | -2.97% (active) | 0.572% (active) | 41.1% | 17.6% | 84.7% | -14.3% (active) | 59.4% | -14% (active) | -63.3% (active) | 39.3% | 27.9% | -28.6% (active) | 12.2% | 8.44% (active) | -59.7% (active) | 27.5% | -57.7% (active) | 56% |
| CC(C)N=C([Se])NC(=O)c1ccccc1 | -33.5% (active) | -3.38% (active) | 8.36% (active) | -25.8% (active) | -77.7% (active) | 8.83% (active) | -11.7% (active) | -74.6% (active) | 14.3% | -23.9% (active) | -82.9% (active) | -36.2% (active) | 12.5% | -49.5% (active) | -59.4% (active) | -21.8% (active) | -57.1% (active) | -35.3% (active) | -40% (active) | -15.4% (active) |
| O=C(/C=C/c1ccccc1)c1nc2ccccc2n1Cc1ccc(F)cc1 | -48.5% (active) | 37% | -26% (active) | -28.9% (active) | -33% (active) | 24.8% | -43.4% (active) | 2.92% (active) | 10.8% | -11% (active) | -89.1% (active) | -1.28% (active) | -49.5% (active) | 3.39% (active) | -73.6% (active) | -33.5% (active) | 11% | -39% (active) | 18.9% | -25.3% (active) |
| O=C(/C=C/c1ccc(Cl)cc1Cl)c1nc2ccccc2n1Cc1ccc(F)cc1 | 38.7% | 69.7% | 58.2% | 43.8% | 76.2% | 66.5% | 83.6% | 55.4% | 49.9% | 60.6% | 17.9% | 66.3% | 7.3% (active) | 38.6% | 13.4% | 29.4% | 74.5% | 40.1% | 94.7% | 28% |
| CC(=O)Oc1ccccc1C(=O)NC([Se])=NC1CCCCC1 | -21% (active) | 0.722% (active) | 9.51% (active) | 6.6% (active) | -95.7% (active) | 20.4% | 28.9% | 20% | 66.1% | -8.45% (active) | -84.7% (active) | -1.74% (active) | 32.1% | -75.3% (active) | 24.2% | 44.6% | -80% (active) | -57.5% (active) | -43.7% (active) | 7.53% (active) |
